Broadly, the inhibition is the change of the read-out against control, counted positive when it falls.

Results on 93 compounds are retold here after PubChem BioAssay AID463195 (Sanford-Burnham Center for Chemical Genomics, 2010).

About 4,600 (1.4%) of roughly 330,000 compounds were called active. Only a selection was taken, and actives are over-represented in it overall. Values without a mark were called inactive.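 How the source made its calls: active means inhibition of 40% or more at the single tested concentration; inactive means the rest.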

This test can be described thus: wild-type TIM10 yeast growth inhibition – luminescence, uHTS, counter-screen for tim10-1 yeast inhibitor project, primary screen (AID 463195).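 Further: wild-type TIM10 isogenic control strain grown at permissive 25 °C; 0% = DMSO yeast wells and 100% = minimal medium wells without yeast.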 Particulars: S. cerevisiae TIM10 strain growth, BacTiter-Glo luminescence, 24 h; at 10 µM; active compounds read high.
In the case of `COCC1CCCN(Cc2cn[nH]c2-c2cc3ccccc3o2)C1` (stereo not drawn), the inhibition is -1.56%.
On to `CC(=O)NCc1ccc(S(=O)(=O)NC2CCN(Cc3ccccc3)CC2)cc1`, for which the inhibition was 0.58%.
As to `CC(=O)Nc1ccccc1OC(=O)N1CCOCC1`, the inhibition is -16.6%.
Take `CCC(C)(C)NC(=O)CN(Cc1cccs1)C(=O)CNS(=O)(=O)c1ccc(F)cc1`: the inhibition is 3.15%.
For `COc1ccc(CS(=O)/C(Cl)=C(/Cl)C(=O)Nc2ccc(OC)nc2)cc1` (stereo not drawn), the inhibition was 88.3% (active).
Take `N/C(=N\OC(=O)CCCC(=O)O)c1ncc(C(F)(F)F)cc1Cl`: the inhibition was -12.6%.
Under `O=C(NC1CC1)C(Cc1ccccc1)NS(=O)(=O)c1ccccc1F` (stereo not drawn) stands -6.34%; under `Cc1cc(C)c([N+](=O)[O-])cc1-c1ccc(/C=N/NC(=O)c2nonc2N)o1`, -9.15%.
As to `Cc1ccc(C(C)C)cc1OCC(=O)Nc1ccccc1N1CCCC1`, the inhibition was -2.85%.
Turning to `CC(=O)c1c(OCC(=O)N(C)C2CCCCC2)ccc2c(C)cc(=O)oc12`, the inhibition is 5.61%.
In the case of `COc1ccccc1C1=CC(=O)C[C@H](c2ccc(F)cc2)C1`, the inhibition was -15.1%.
As to `CN1C(=O)/C(=C\c2cc(Br)cs2)c2ccccc21`, the inhibition is 30.2%.
In the case of `CCOC(=O)c1cc(C(=O)Nc2ccc(S(=O)(=O)Nc3ccc(OC)cc3)cc2)nn1C`, the inhibition is 8.95%.
As to `CC(C)NC(=O)N1CCN(c2ccncc2S(=O)(=O)N2CCCCC2)CC1`, the inhibition is -2.83%.
For `CCc1ccccc1NC(=O)CSc1nnc([C@@H](NC(=O)OC(C)(C)C)C(C)C)o1`, the inhibition was 12.6%.
Turning to `O=C(Nc1nnc(SCc2c(Cl)cccc2Cl)s1)C1CCCO1` (stereo not drawn), the inhibition is 43% (active).
For `CCOC(=O)c1[nH]c2c(c1-c1ccccc1)C(=O)CC(c1ccc(Cl)cc1)C2` (stereo not drawn), the inhibition was 3.98%.
As for `C=CCO/N=C/C1=C(O)C(C(=O)OC)C(C)(C)CC1=O` (stereo not drawn), the inhibition was 6.77%.
For `COc1ccc(-c2oc3ncn(Cc4ccco4)c(=N)c3c2-c2ccc(OC)cc2)cc1`, the inhibition was 49% (active).
In the case of `COc1ccc(Nc2cc(C)nc(-n3nc(C)cc3C)n2)cc1`, the inhibition is 42.6% (active).
As for `O=C(NCc1ccccc1)C1CCCN(c2nc3ccsc3c(=O)s2)C1` (stereo not drawn), the inhibition is -2.48%.
`Cc1cc(N=Nc2ccc3ccccc3c2)ccc1O`: the inhibition was 74.2% (active).
For `Cc1ccc(Nc2cc(=O)n(C3CCCCC3)c(=O)[nH]2)cc1C`, the inhibition is 4.8%.
To `Cc1ccc(-c2noc(CCC(=O)Nc3ccccc3N3CCN(C)CC3)n2)cc1` belongs 10.4%; to `Cc1nn2c(c1-c1ccccc1)N=C(c1ccco1)CC2c1ccccc1` (stereo not drawn), 48.1% (active); to `C=CCn1c(Cn2nnc3ccccc32)nnc1SCC(=O)N/N=C/c1cc(Br)cc(OC)c1O`, -12.4%.
As for `COc1ccc(N2CCC(CNC(=S)Nc3c(C)cccc3C)C2)cc1` (stereo not drawn), the inhibition was 16.7%.
As to `CCOC(=O)c1ccc(N2C(=O)CC(N3CC(C)OC(C)C3)C2=O)cc1` (stereo not drawn), the inhibition was 8.24%.
For `O=C(CCNC(=O)c1ccc(Br)cc1)Nc1cccc(S(=O)(=O)N2CCCCC2)c1`, the inhibition was -7.56%.
Turning to `CCC1=NN(C(=O)Cc2ccc([N+](=O)[O-])cc2)C(O)(c2ccc(Br)cc2)C1` (stereo not drawn), the inhibition is 27%.
Turning to `CCN(CC)P(=O)(/C(Cl)=C\Nc1c(C)n(C)n(-c2ccccc2)c1=O)N(CC)CC`, the inhibition is 2.07%.
To `Cc1ccc(-c2cn3cc([N+](=O)[O-])ccc3n2)cc1` belongs -29.9%; to `CC1CCN(C(=O)c2cc3nc(C4CC4)cc(C(F)(F)F)n3n2)CC1`, 16.4%; to `CC(/C=N/NC(=O)c1cc(-c2ccc3ccccc3c2)n[nH]1)=C\c1ccco1`, 45.8% (active).
`C=CCNC(=S)NNC(=O)c1ccc(Br)o1`: the inhibition is -5.99%.
As for `CCOc1cc(-c2cc(-c3ccc(NC(C)=O)cc3)nc(N)c2C#N)ccc1O`, the inhibition was -6.1%.
Turning to `COc1cc(/C=N/NC(=O)c2ccccc2)ccc1OS(=O)(=O)c1ccccc1`, the inhibition is 43.1% (active).
For the compound `O=C(CN1CCCCC1)N1c2ccccc2Sc2ccc(C(F)(F)F)cc21`, the inhibition was 13.9%.
For `Cc1ccccc1N1CC(C(=O)Nc2nnc(SCCC3OCCO3)s2)CC1=O` (stereo not drawn), the inhibition is 4.72%.
Under `COC(=O)Cc1ccc(NC(=S)NCc2ccc(Cl)cc2)cc1` stands 28%; under `COC(=O)c1onc(-c2c(OC)cc(OC)cc2OC)c1C(=O)OC`, 6.8%; under `COc1ccc(Oc2cn[nH]c2-c2ccc(OC)cc2O)cc1`, 45.7% (active).
For `COc1ccc(C(=O)Nc2ccccc2C(=O)N2CCN(c3ccccc3)CC2)cc1`, the inhibition is 14.5%.
Under `COC(=O)c1c(NC(=O)CN2CCN(S(=O)(=O)c3ccccc3[N+](=O)[O-])CC2)sc2c1CCC(C)C2` (stereo not drawn) stands 14.5%; under `CCN(CC)c1ccc(/C=N/NC(=O)c2cnccn2)c(O)c1`, 44.5% (active); under `O=C(NCc1ccccc1)c1ccc(CNc2c(N3CCCC3)c(=O)c2=O)cc1`, 2.83%.
On to `O=C1Oc2ccccc2C(=O)/C1=C/c1ccccc1O`, for which the inhibition is 61.4% (active).
For `Cc1nn(Cc2ccc(Cl)c(Cl)c2)c(C)c1NC(=O)c1cc(C2CC2)on1`, the inhibition was 43% (active).
Turning to `C/C(=N\Nc1cccc(C(=O)O)c1)c1ccc2c(c1)Nc1ccccc1S2`, the inhibition was 10.7%.
To `CC1(C)CCSC(/C=C/c2ccccc2)=N1` belongs 59.5% (active); to `CCO/C=C1\C(=O)N(c2ccc(OCC)cc2)C(=O)c2ccccc21`, 1.43%; to `COc1ccc(Cl)cc1NC(=O)CN(C)CC(=O)Nc1ccc2c(c1)OCO2`, -6.17%.
For the compound `COc1ccc(N2C(=O)NC(NS(=O)(=O)c3ccc(Cl)cc3)(C(F)(F)F)C2=O)cc1` (stereo not drawn), the inhibition is 5.54%.
Turning to `CCOC(=O)N1CCC(N2Cc3cccc(C(=O)Nc4c(C)cccc4CC)c3C2=O)CC1`, the inhibition is 15.7%.
Under `CC(=O)CSc1nnc(CSc2ncccn2)n1C1CCCCC1` stands 3.42%; under `Cc1csc(CN(C)C(=O)CC2C(=O)NCCN2CC(C)(C)C)n1` (stereo not drawn), -12.9%.
For `CC1=C(C(N)=O)C(c2ccc(Br)cc2)n2ncnc2N1` (stereo not drawn), the inhibition is -4.88%.
Take `Cc1[nH]n(C(N)=S)c(=O)c1N=Nc1ccc(Cl)cc1Cl`: the inhibition is 50.4% (active).
Take `N#Cc1cccc(CN2CCC(=O)N([C@H](CO)c3ccccc3)CC2)c1`: the inhibition was 12.1%.
Take `CCC(C)(C)NC(=O)CN(C(=O)CCC(=O)Nc1cc(C)ccn1)c1ccc2c(c1)OCCO2`: the inhibition is 17.4%.
As for `CCCC(C(=O)N1CCOCC1)N1C(=O)C2C3C=CC(C3)C2C1=O` (stereo not drawn), the inhibition was -10.3%.
Regarding `COc1ccccc1C(=O)COC(=O)CSCC(=O)Nc1cc(C)on1`, the inhibition was 11.1%.
Regarding `C/C(Cc1ccccc1)=N\NC(=O)CNC(=O)c1ccccc1Cl`, the inhibition is -5.47%.
To `CCc1ccccc1NC1c2ccccc2C(=O)N1c1cccnc1` (stereo not drawn) belongs -1.26%.
In the case of `COc1ccc2c(c1)cc1n2CCN=C1NN`, the inhibition is 76.6% (active).
As for `COc1ccc(-c2cc(-c3ccc(N)cc3)nc(N)c2C#N)cc1OC`, the inhibition is 41% (active).
Under `Cc1ccc(C(=O)Nc2ccc(NC(=O)c3cccs3)cc2)c(C)c1` stands -11.8%; under `CC(C)c1nc(SCC(=O)Nc2cccc(C(=O)O)c2)c2c3c(sc2n1)CCCC3`, 6.83%; under `NS(=O)(=O)c1ccc(N=Nc2c(O)[nH]c3ccc(Br)cc23)cc1`, -10.2%.
As to `CCCCn1c(N)c(N(CCC(C)C)C(=O)c2ccc([N+](=O)[O-])o2)c(=O)[nH]c1=O`, the inhibition was -3.66%.
Turning to `O=C(CSc1ccc(-c2ccco2)nn1)Nc1cccc(F)c1`, the inhibition is 6.71%.
Take `COc1ccccc1Nc1nc(N)nc(CSC(=S)N2CCOCC2)n1`: the inhibition is 31.8%.
Take `Cc1[nH]n(C)c(=O)c1N=Nc1ccc(S(C)(=O)=O)cc1`: the inhibition is 6.98%.
On to `O=[N+]([O-])c1ccc2c(c1)Nc1nc3ccccc3nc1N2`, for which the inhibition was 79.8% (active).
Regarding `O=C(OCCOCn1cc(Br)c(=O)[nH]c1=O)c1ccccc1`, the inhibition is -12.6%.
Consider `Cc1nnc(SCc2ccc(C(=O)c3ccc(Cl)cc3)o2)n1-c1ccccc1`, for which the inhibition is 7.12%.
On to `COc1ccc(C(=O)C[n+]2ccc(N)c(C)c2C)cc1`, for which the inhibition was -13.7%.
Consider `CNC(=O)NC(=O)C(OC(=O)c1cccc(S(=O)(=O)N2CCCCC2)c1)c1ccccc1` (stereo not drawn), for which the inhibition is 15.5%.
Regarding `COc1cccc(NC(=O)C(=O)c2cn(CC(=O)N3CCOCC3)c3ccccc23)c1`, the inhibition is 11.5%.
In the case of `Cc1ccc(NC(=O)CSc2sc3c(O)cc(=O)[nH]c3c2C#N)cc1C`, the inhibition was -6.33%.
To `O=C(CSc1cccc[n+]1[O-])c1ccc(Cl)cc1` belongs 1.21%; to `Oc1ccccc1-c1cc(-c2ccc(Cl)cc2)n[nH]1`, 53.8% (active); to `CCn1c(=O)c([N+](=O)[O-])c(NCc2ccc3c(c2)OCO3)c2ccccc21`, 15.2%.
`Cc1ccc(CCN2CC(C(=O)O)CC2=O)cc1` (stereo not drawn): the inhibition was -9.17%.
In the case of `CC1CCC(NC(=O)C2c3ccccc3C(=O)N2Cc2ccc3c(c2)OCO3)CC1` (stereo not drawn), the inhibition was 0.084%.
Under `CC(C)N(Cc1ccccc1)C(=S)Nc1ccc(OC(F)F)cc1` stands 44% (active); under `Cn1c(=O)oc2cc(S(=O)(=O)NCCC(=O)NCc3ccccc3Cl)ccc21`, 6.26%; under `CCC1CCC2(CC1)NC(=O)N(CC(=O)Nc1ccc(OC)cc1)C2=O` (stereo not drawn), -4.33%.
Under `COC(=O)c1ccc(COc2cc([N+](=O)[O-])cc3cccnc23)cc1` stands -32.2%; under `COc1ccc(C(=O)Nc2ccccc2C(=O)N/N=C/c2ccccc2OC)cc1`, 64.2% (active); under `C/C(CC(=O)Nc1cccc(C(F)(F)F)c1)=N\NC(=O)C(=O)NCC(C)C`, 10.5%.
`COc1cccc(NC(C)=[N+](C)CCNS(=O)(=O)c2ccc(Cl)cc2)c1`: the inhibition was -4.11%.
On to `CC1CC2=C(CC1/C=N/NC(N)=S)C(C)(C)CCC2` (stereo not drawn), for which the inhibition was 13.8%.
